Holding throughout (assay): NCI-60 one-dose screen, 48 h (100 = growth as untreated, 0 = no growth, -100 = all killed)
One assay has as its system HT29 colon. To be noted: 10 µM unless noted.
In the next assay the test system is SNB-75 CNS. To be noted: 10 µM unless noted.
In another assay the test system is SNB-19 CNS. To be noted: 10 µM unless noted.
The next assay has as its system U251 CNS. To be noted: 10 µM unless noted.
The subject of the next assay is PC-3 prostate. To be noted: 10 µM unless noted.
The test system of another assay is SK-MEL-5 melanoma. To be noted: 10 µM unless noted.
A further assay has as its system UACC-62 melanoma. To be noted: 10 µM unless noted.
The subject of a further assay is SK-MEL-28 melanoma. To be noted: 10 µM.
Another assay concerns SK-MEL-2 melanoma. To be noted: 10 µM unless noted.
Another assay relates to SN12C renal. To be noted: 10 µM unless noted.
The subject of another assay is UO-31 renal. To be noted: 10 µM unless noted.
The subject of a further assay is TK-10 renal. To be noted: 10 µM unless noted.
A further assay deals with ACHN renal. To be noted: 10 µM unless noted.
A further assay concerns CAKI-1 renal. To be noted: 10 µM unless noted.
The test system of a further assay is A498 renal. To be noted: 10 µM unless noted.
A further assay concerns CCRF-CEM leukemia. To be noted: 10 µM unless noted.
A further assay has as its system MOLT-4 leukemia. To be noted: 10 µM unless noted.
A further assay concerns SR leukemia. To be noted: 10 µM unless noted.
In the next assay the test system is LOX IMVI melanoma. To be noted: 10 µM unless noted.
The test system of a further assay is EKVX NSCLC. To be noted: 10 µM unless noted.

The panel holds about 83,000 compounds, 20% with a hit somewhere; the sample as a whole holds those more often.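 Activity criterion: percent growth below 10, measured after cells in 96-well plates were exposed to a single compound concentration for 48 hours.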 A number with no mark means an inactive call. Active and inactive are the calls of the source.

Take `O=C(Nc1ccc(Cl)cc1)N1CCN(c2ccc3nncn3n2)CC1`: the growth is -28.6% (active) in the assay on HT29 colon; -68.9% (active) with SNB-75 CNS; 80.3% in the assay with SNB-19 CNS; -74.7% (active) in the assay with U251 CNS; 16.4% in the assay on PC-3 prostate; -98.4% (active) with SK-MEL-5 melanoma. The growth with UACC-62 melanoma was -88.3% (active); in the assay on SK-MEL-28 melanoma, -95.5% (active); in the assay with SK-MEL-2 melanoma it was 22%; in the assay on SN12C renal, 54.3%; in the assay with UO-31 renal, 36.1%; in the assay on TK-10 renal, 42.3%. The growth was 8.04% (active) in the assay with ACHN renal; 29.3% in the assay with CAKI-1 renal; 21.5% with A498 renal; -9.45% (active) with CCRF-CEM leukemia; -41.5% (active) with MOLT-4 leukemia; -40.5% (active) with SR leukemia.
In the case of `O=C(Nc1ccccc1O)c1ccc(Oc2cccc(C(=O)Nc3ccccc3O)c2)cc1`, the growth was 77.7% in the assay on HT29 colon; 31.1% in the assay with SNB-75 CNS; 21.7% with SNB-19 CNS; 11.8% with U251 CNS; 32.6% in the assay on PC-3 prostate; 10.9% with SK-MEL-5 melanoma. Moreover, the growth in the assay with UACC-62 melanoma is -33% (active); in the assay with SK-MEL-28 melanoma, 32.6%; with SK-MEL-2 melanoma, 28.4%; in the assay on SN12C renal, 15.4%; with TK-10 renal it was 28.3%; in the assay with ACHN renal it was 15.8%. For the same compound, the growth in the assay with CAKI-1 renal is -0.0411% (active); in the assay on CCRF-CEM leukemia it was -6.44% (active); with MOLT-4 leukemia it was -28.5% (active); with SR leukemia, -28.6% (active).
Regarding `COc1ccc(C(=O)Nc2ccc3nc(N4CCCCC4)cc(C)c3c2)cc1OC`, the growth was 20.8% in the assay on HT29 colon; 102% with SNB-75 CNS; 109% with SNB-19 CNS; 69.3% in the assay on U251 CNS; 45.1% in the assay on PC-3 prostate; 88.1% in the assay with SK-MEL-5 melanoma. Besides, the growth is 98.5% in the assay on UACC-62 melanoma; 94.5% in the assay with SK-MEL-28 melanoma; 119% with SK-MEL-2 melanoma; 88.8% in the assay with SN12C renal; 98.7% in the assay on UO-31 renal; 104% with TK-10 renal. Moreover, the growth in the assay with ACHN renal is 94.9%; with CAKI-1 renal it was 88.4%; in the assay on A498 renal, 35.5%; in the assay on CCRF-CEM leukemia it was 54.8%; in the assay with MOLT-4 leukemia, 49%; in the assay on SR leukemia, 33.1%.
Turning to `Cc1ccc2nc(NC(=O)CSC(=S)N3CCN(c4ccccc4)CC3)sc2c1`, the growth in the assay with HT29 colon was 96.6%; in the assay on SNB-75 CNS, 97.1%; in the assay with SNB-19 CNS, 96.9%; in the assay with U251 CNS, 86.3%; in the assay on PC-3 prostate, 95.5%; with SK-MEL-5 melanoma it was 95.4%. Also, the growth in the assay on LOX IMVI melanoma was -65% (active); in the assay on SK-MEL-28 melanoma, 107%; with SK-MEL-2 melanoma, 96.1%; with EKVX NSCLC, 109%; in the assay with SN12C renal, 99%; in the assay with UO-31 renal, 88.2%. Further, the growth in the assay with TK-10 renal was 108%; in the assay with ACHN renal, 100%; in the assay on A498 renal, 108%; in the assay on MOLT-4 leukemia it was 111%.
On to `COc1cc(C2C(C#N)=C(N)OC3=C2C(=O)c2ccccc2C3=O)cc(OC)c1O` (stereo not drawn), for which the growth with HT29 colon is 65.1%; in the assay on SNB-75 CNS, 4.8% (active); in the assay on SNB-19 CNS it was 37.3%; with U251 CNS, 19.9%; in the assay with PC-3 prostate it was 18.9%; in the assay on UACC-62 melanoma, 36.9%. In addition, the growth with LOX IMVI melanoma was 25.5%; in the assay with SK-MEL-28 melanoma it was 66.4%; with SK-MEL-2 melanoma it was 21.1%; in the assay with EKVX NSCLC, 78.9%; with SN12C renal, 47.5%; with UO-31 renal it was 36%. Further, the growth with TK-10 renal was 70.1%; in the assay on ACHN renal it was 41.2%; with CAKI-1 renal, 38.8%; with A498 renal, -8.45% (active); in the assay on CCRF-CEM leukemia, 106%; with MOLT-4 leukemia, 105%. Besides, the growth in the assay on SR leukemia is 38.1%.
Regarding `O=C(Nc1ccc(Br)cc1F)c1cc(Cl)ccc1O`, the growth in the assay on HT29 colon was 15.6%; in the assay on SNB-75 CNS, -34.7% (active); with SNB-19 CNS it was 14%; in the assay on U251 CNS, -0.181% (active); with PC-3 prostate it was -5.33% (active); with UACC-62 melanoma it was -24.9% (active). The growth with LOX IMVI melanoma is 1.68% (active); with SK-MEL-28 melanoma, -6.77% (active); in the assay on SK-MEL-2 melanoma, -25.8% (active); with EKVX NSCLC, 8.37% (active); with SN12C renal, -5.66% (active); with UO-31 renal, 9.99% (active). Also, the growth was 0.819% (active) with TK-10 renal; 0.275% (active) in the assay on ACHN renal; -21.3% (active) in the assay on CAKI-1 renal; -70.2% (active) with A498 renal; 5.57% (active) in the assay on CCRF-CEM leukemia; -28.1% (active) with MOLT-4 leukemia.
For `NC1(N2SC(S)=C3CCCC=C32)CCCCC1`, the growth in the assay on HT29 colon was 97.1%; in the assay on SNB-75 CNS it was 91.7%; in the assay with SNB-19 CNS it was 96.9%; in the assay with U251 CNS, 101%; in the assay on PC-3 prostate, 109%; in the assay on SK-MEL-5 melanoma, 104%. Also, the growth was 104% in the assay on UACC-62 melanoma; 114% in the assay on SK-MEL-28 melanoma; 111% in the assay on SK-MEL-2 melanoma; 104% in the assay with SN12C renal; 78.6% in the assay with UO-31 renal; 99.5% in the assay on TK-10 renal. Moreover, the growth is 102% in the assay with ACHN renal; 97% in the assay on CAKI-1 renal; 101% in the assay on A498 renal; 105% in the assay with CCRF-CEM leukemia; 87% in the assay on MOLT-4 leukemia; 86.9% in the assay with SR leukemia.
Turning to `O=C(/C=C/c1ccc(C(F)(F)F)cc1)c1ccc(Nc2nc(NCCO)nc(N3CCOCC3)n2)cc1`, the growth is 7.26% (active) with HT29 colon; 40.1% in the assay on SNB-75 CNS; 39.5% with SNB-19 CNS; -51.3% (active) in the assay with U251 CNS; 25.3% in the assay with PC-3 prostate; 46.3% with SK-MEL-5 melanoma. Moreover, the growth in the assay on UACC-62 melanoma is 56%; in the assay on SK-MEL-28 melanoma it was 94.1%; with SK-MEL-2 melanoma, 109%; in the assay with SN12C renal it was 71.5%; with UO-31 renal it was 48%; with TK-10 renal it was 81.8%. Also, the growth was 36.5% in the assay with ACHN renal; 53.1% in the assay with CAKI-1 renal; 10.3% in the assay on CCRF-CEM leukemia; 5.76% (active) with MOLT-4 leukemia; 19% in the assay with SR leukemia.
As to `O=C(Nc1ccc(F)cc1F)c1cc(I)ccc1O`, the growth in the assay on HT29 colon is 76.6%; in the assay on SNB-75 CNS, -2.44% (active); in the assay with SNB-19 CNS, 16.8%; with U251 CNS it was 4.06% (active); in the assay on PC-3 prostate it was 5.01% (active); with UACC-62 melanoma, 9.89% (active). Moreover, the growth in the assay with LOX IMVI melanoma was 13.4%; in the assay with SK-MEL-28 melanoma, 23.8%; in the assay with SK-MEL-2 melanoma, -15.8% (active); with EKVX NSCLC, 55.8%; in the assay on SN12C renal, 8.12% (active); in the assay with UO-31 renal, 2.51% (active). Also, the growth with TK-10 renal is 23.1%; with ACHN renal, 11%; with CAKI-1 renal, -17.5% (active); in the assay on A498 renal it was -33.2% (active); with CCRF-CEM leukemia, 14.1%; in the assay with MOLT-4 leukemia it was 7.29% (active).

(Values after PubChem BioAssay (NCI).)
